What all share (test): HT-SELEX; high values mean tight binding
Conditions in all cases: protein: recombinant; vector His6-GST; dsDNA, one strand shown

Test [1] has as its target T1, SALL4 ZFC4 WT (HT-SELEX) (Mus musculus, UniProt Q8BX22 870-940).
T1 sequence: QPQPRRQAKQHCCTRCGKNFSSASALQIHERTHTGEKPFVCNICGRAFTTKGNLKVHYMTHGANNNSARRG
The gist of the method: (§1)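 DNA from a random library (1.5 µg in the first cycle, 200 ng afterwards) was incubated with purified recombinant mouse SALL4 zinc finger cluster 4, residues 870–940 (1 µg), for 10 min at room temperature in 100 µl buffer: 10 mM Tris–HCl pH 7.5, 50 mM NaCl, poly(dI-dC), DTT. Bound complexes were pulled down on Ni2+ beads, washed and PCR-amplified, and the selection was repeated for up to 6 cycles in triplicate. MiSeq reads were scanned for 6-mers, and binding signal is each canonical k-mer's read fraction as fold change over the initial random library.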

Test [2] has as its target T2, SALL4 ZFC4 R900W (HT-SELEX) (Mus musculus, UniProt Q8BX22 870-940, R900W).
T2 sequence: T1 sequence with R31W
The gist of the method:
as §1

For test [3], the target named is T3, SALL4 ZFC4 G921D (HT-SELEX) (Mus musculus, UniProt Q8BX22 870-940, G921D).
T3 sequence: T1 sequence with G52D
The gist of the method: as §1

Changes are numbered by the printed parent chain.

For the sequence AGACCT, the binding signal in test [1] was found to be 0.753 ± 0.0476 fold-change vs cycle 0; in test [2], 0.917 ± 0.0202 fold-change vs cycle 0; in test [3], 0.963 ± 0.0152 fold-change vs cycle 0.

For AAAGTA, the binding signal in test [1] worked out at 1.92 ± 0.0856 fold-change vs cycle 0; in test [2], 1.98 ± 0.162 fold-change vs cycle 0; in test [3], 1.73 ± 0.169 fold-change vs cycle 0.

In the case of GATCAC, the binding signal in test [1] stood at 0.862 ± 0.0581 fold-change vs cycle 0; in test [2], 1.01 ± 0.0278 fold-change vs cycle 0; in test [3], 1.11 ± 0.0305 fold-change vs cycle 0.

As for GTAGAC, the binding signal was 0.684 ± 0.0405 fold-change vs cycle 0 in test [1], 0.821 ± 0.033 fold-change vs cycle 0 in test [2] and 0.891 ± 0.0118 fold-change vs cycle 0 in test [3].

With CCTCCC, the binding signal in test [1] turned out to be 0.317 ± 0.0293 fold-change vs cycle 0; in test [2], 0.372 ± 0.0347 fold-change vs cycle 0; in test [3], 0.467 ± 0.0525 fold-change vs cycle 0.

For AACTCC, the binding signal is 0.917 ± 0.0119 fold-change vs cycle 0 in test [1], 1.02 ± 0.0156 fold-change vs cycle 0 in test [2] and 1.06 ± 0.0177 fold-change vs cycle 0 in test [3].

As to AGTCTC, the binding signal in test [1] came out at 0.837 ± 0.0339 fold-change vs cycle 0; in test [2], 0.9527 ± 0.00762 fold-change vs cycle 0; in test [3], 1 ± 0.0392 fold-change vs cycle 0.

On to AGGGAG, for which the binding signal in test [1] is 0.59 ± 0.0373 fold-change vs cycle 0; in test [2], 0.667 ± 0.0517 fold-change vs cycle 0; in test [3], 0.737 ± 0.0368 fold-change vs cycle 0.

Consider AGTACT, for which the figures for the binding signal in test [1], in test [2] and in test [3] were 1.32 ± 0.0981 fold-change vs cycle 0, 1.45 ± 0.094 fold-change vs cycle 0 and 1.4 ± 0.116 fold-change vs cycle 0, respectively.

Turning to AACGAG, the binding signal in test [1] is 0.782 ± 0.0393 fold-change vs cycle 0; in test [2], 0.894 ± 0.0693 fold-change vs cycle 0; in test [3], 0.934 ± 0.0683 fold-change vs cycle 0.

As to AAGTTA, the binding signal in test [1] came to 2.21 ± 0.185 fold-change vs cycle 0; in test [2], 2.17 ± 0.193 fold-change vs cycle 0; in test [3] it was 1.9 ± 0.254 fold-change vs cycle 0.

TAGTAA: the binding signal worked out at 2.21 ± 0.0521 fold-change vs cycle 0 in test [1], 2.24 ± 0.0692 fold-change vs cycle 0 in test [2] and 1.89 ± 0.181 fold-change vs cycle 0 in test [3].

As to GTTGTA, the values for the binding signal in test [1], in test [2] and in test [3] were 1.18 ± 0.0293 fold-change vs cycle 0, 1.31 ± 0.0256 fold-change vs cycle 0 and 1.28 ± 0.0242 fold-change vs cycle 0, respectively.

Regarding CCCTAA, the values for the binding signal in test [1], in test [2] and in test [3] were 0.849 ± 0.0207 fold-change vs cycle 0, 0.947 ± 0.00994 fold-change vs cycle 0 and 0.952 ± 0.0492 fold-change vs cycle 0, respectively.

Turning to GGATGA, the values for the binding signal in test [1], in test [2] and in test [3] were 0.897 ± 0.0305 fold-change vs cycle 0, 1.01 ± 0.0334 fold-change vs cycle 0 and 1.02 ± 0.0224 fold-change vs cycle 0, respectively.

As for CAGTCG, the binding signal in test [1] amounted to 0.32 ± 0.0306 fold-change vs cycle 0; in test [2] it was 0.389 ± 0.0206 fold-change vs cycle 0; in test [3], 0.497 ± 0.0334 fold-change vs cycle 0.

AGTGAA: the figures for the binding signal in test [1], in test [2] and in test [3] were 1.35 ± 0.0774 fold-change vs cycle 0, 1.52 ± 0.125 fold-change vs cycle 0 and 1.39 ± 0.134 fold-change vs cycle 0, respectively.

As for AGGTCA, the binding signal came out at 0.772 ± 0.0359 fold-change vs cycle 0 in test [1], 0.893 ± 0.023 fold-change vs cycle 0 in test [2] and 0.972 ± 0.0353 fold-change vs cycle 0 in test [3].

In the case of ATTATG, the figures for the binding signal in test [1], in test [2] and in test [3] were 2.78 ± 0.17 fold-change vs cycle 0, 1.94 ± 0.0249 fold-change vs cycle 0 and 1.74 ± 0.121 fold-change vs cycle 0, respectively.

With CTCCGA, the binding signal worked out at 0.382 ± 0.00698 fold-change vs cycle 0 in test [1], 0.433 ± 0.0122 fold-change vs cycle 0 in test [2] and 0.589 ± 0.0734 fold-change vs cycle 0 in test [3].

As for ATACGG, the binding signal in test [1] is 0.67 ± 0.0205 fold-change vs cycle 0; in test [2], 0.767 ± 0.0197 fold-change vs cycle 0; in test [3], 0.808 ± 0.0319 fold-change vs cycle 0.

For the sequence AATTCA, the binding signal turned out to be 2.33 ± 0.187 fold-change vs cycle 0 in test [1], 1.93 ± 0.125 fold-change vs cycle 0 in test [2] and 1.77 ± 0.161 fold-change vs cycle 0 in test [3].

Take ACCGAT: the results for the binding signal in test [1], in test [2] and in test [3] were 0.687 ± 0.0287 fold-change vs cycle 0, 0.745 ± 0.0142 fold-change vs cycle 0 and 0.862 ± 0.0275 fold-change vs cycle 0, respectively.

Turning to AGCTAA, the binding signal in test [1] was 1.15 ± 0.044 fold-change vs cycle 0; in test [2] it was 1.26 ± 0.0399 fold-change vs cycle 0; in test [3], 1.27 ± 0.0601 fold-change vs cycle 0.

ATACTC: the figures for the binding signal in test [1], in test [2] and in test [3] were 1.45 ± 0.0421 fold-change vs cycle 0, 1.5 ± 0.0712 fold-change vs cycle 0 and 1.44 ± 0.097 fold-change vs cycle 0, respectively.

Regarding TAGACA, the binding signal in test [1] was 1.18 ± 0.0561 fold-change vs cycle 0; in test [2], 1.3 ± 0.0829 fold-change vs cycle 0; in test [3] it was 1.28 ± 0.0805 fold-change vs cycle 0.

Turning to AGGGTC, the binding signal in test [1] was determined as 0.434 ± 0.029 fold-change vs cycle 0; in test [2], 0.524 ± 0.0447 fold-change vs cycle 0; in test [3], 0.649 ± 0.0851 fold-change vs cycle 0.

ATGCAC: the binding signal in test [1] stood at 0.606 ± 0.0179 fold-change vs cycle 0; in test [2], 0.667 ± 0.022 fold-change vs cycle 0; in test [3], 0.775 ± 0.052 fold-change vs cycle 0.

As to CCAGAG, the binding signal in test [1] stood at 0.463 ± 0.0303 fold-change vs cycle 0; in test [2], 0.544 ± 0.0428 fold-change vs cycle 0; in test [3], 0.625 ± 0.0553 fold-change vs cycle 0.

In the case of ATGCTG, the binding signal worked out at 0.649 ± 0.0321 fold-change vs cycle 0 in test [1], 0.712 ± 0.0351 fold-change vs cycle 0 in test [2] and 0.801 ± 0.0529 fold-change vs cycle 0 in test [3].

Values taken from publication PMC9838217, “Structure of SALL4 zinc finger domain reveals link between AT-rich DNA binding and Okihiro syndrome”.
